# High-throughput results: PubChem BioAssay, National Center for Advancing Translational Sciences (NCATS)
# An excerpt weighted towards active compounds, which were near 1.7% of everything screened.
# GLP-1R agonist: qHTS of GLP-1 Receptor Agonists; Glucagon-like peptide 1 receptor (Homo sapiens), P43220; HEK293 GLP-1R CRE-luciferase, luminescence, 4-6 h; cells express a hypersensitive GLP-1R form; Potency, µM (highest dose often 45.6 µM), inactives show at the top dose activation, most hits filed as activators; hit rate 0.007% among 380,000; AID 624172, 2012; also: % of control where 0% means no effect
# HEK293 tox: qHTS of GLP-1 Receptor Inverse Agonists: Cytotox Screen | hit rate 0.13% among 410,000 | HEK293 cAMP-luciferase reporter cells, luminescence, 24 h | Potency, µM (doses to about 38.3 µM), inactives show at the highest dose activity change, negative = inhibition, usual class: inhibitors;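 also: loss of luciferase light is scored as toxicity; % is scaled to controls: 0 for no effect and ±100 for the full control effect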
#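 Here, cytotoxicity is scored as loss of luminescence. The MLSMR collection was tested on cells seeded in medium containing 10% Nu serum, with a 24 hr compound exposure preceded by 12 hours of culture.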
# PTHR1 ag: qHTS for PTHR1 Agonists: Primary Screen; hit rate 0.075% among 410,000; HEK293 GP2 PTHR1 cells, GloSensor cAMP luminescence, 1 h; Potency, µM (doses to about 115 µM), for the others: at the highest dose activation, hits mostly activators; AID 743266, 2014; Parathyroid hormone/parathyroid hormone-related peptide receptor (Homo sapiens), Q03431; also: nearly all actives have a fitted effect of over 55% in size
# Target sequence (Q03431 whole entry, looked up): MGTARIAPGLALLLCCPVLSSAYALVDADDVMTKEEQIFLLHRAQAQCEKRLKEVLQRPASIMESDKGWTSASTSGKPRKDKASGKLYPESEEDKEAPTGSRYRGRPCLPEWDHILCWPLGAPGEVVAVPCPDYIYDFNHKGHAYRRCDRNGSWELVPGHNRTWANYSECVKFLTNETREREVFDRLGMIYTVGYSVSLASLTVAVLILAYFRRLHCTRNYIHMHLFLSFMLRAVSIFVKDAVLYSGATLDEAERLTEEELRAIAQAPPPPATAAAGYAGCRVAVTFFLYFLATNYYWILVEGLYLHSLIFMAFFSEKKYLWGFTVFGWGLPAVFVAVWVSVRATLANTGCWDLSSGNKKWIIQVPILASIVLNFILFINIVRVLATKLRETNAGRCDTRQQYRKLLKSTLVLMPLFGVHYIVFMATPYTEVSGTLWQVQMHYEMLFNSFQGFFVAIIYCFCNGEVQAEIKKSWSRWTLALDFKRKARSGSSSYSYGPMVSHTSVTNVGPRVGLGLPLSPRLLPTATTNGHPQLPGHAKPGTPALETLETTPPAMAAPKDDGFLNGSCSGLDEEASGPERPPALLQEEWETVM
#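 HEK-293-derived GP2 cells expressing PTHR1 and a GloSensor cAMP reporter, 3,000/well, plated overnight, given luciferin plus IBMX (each 0.5 mM as added) for 1 h at 37 °C, then compound for 1 h at 37 °C. Luminescence was read after 15 min at room temperature.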
# GLP1R inv ag: qHTS of GLP-1 Receptor Inverse Agonists (Inhibition Mode) | Glucagon-like peptide 1 receptor (Homo sapiens), P43220 | HEK293 GLP-1R CRE-luciferase, luminescence, 24 h; GLP-1R form is constitutively active | AID 624417, 2012 | hit rate 1.6% among 410,000 | Potency, µM (top dose mostly 38.3 µM), inactives show top-dose activity change, negative = inhibition, most hits filed as inhibitors; also: % is scaled to controls: 0 for no effect and ±100 for the full control effect; nearly all actives have a fitted effect of over 55% in size
#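 GLP-1R inverse agonism mode: basal reporter luminescence in engineered HEK293 cells measured after one day of compound exposure at 37 deg C, with a 12 min room-temperature detection step.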
# * marks the source's active call; other numbers are inactive results; i = inactive; ? = inconclusive; / = not tested or not shown; [ ] = remark or other dose. Calls follow the shape of the dose curve; as a rule, active = well fitted curve in the direction sought with a large enough effect; inconclusive = small, poorly fitted or top-dose-only effect, or another doubt; inactive = no such curve, though single readings can be large; an effect the other way counts as inactive or inconclusive. Potency is read from the fitted curve at half-maximal effect.
SMILES,GLP-1R agonist,HEK293 tox,PTHR1 ag,GLP1R inv ag
COc1ccc(CN2C(=O)C(C)N(C(=O)c3c(F)cccc3F)c3ccccc32)cc1 (stereo not given),3%,5%,-30%,?
Cc1ccc(NC(NC(=O)c2cccs2)C(Cl)(Cl)Cl)cc1C (stereo not given),-5%,-25%,-8%[57.5 µM],13µM*
COc1ccc(-c2cc3ccccc3n2CC(O)CNCCO)cc1 (stereo not given),-6%,-12%,-6%[57.5 µM],2.8µM*
CCn1nc(C)c2c(-c3ccccc3)cc(=O)n(C(C)C(=O)NCCC(C)C)c21 (stereo not given),/,10%,-2%,?
CCOc1ccc(CNC(=O)C2CCN(c3nnc(-n4c(C)ccc4C)s3)CC2)cc1,/,-6%,i,-7%
COc1cc(/C=N/Nc2nc(Nc3ccc(C)cc3)nc(-n3nc(C)cc3C)n2)cc(OC)c1OC,7%,4.5µM*,i,?
Cc1ccc(C)c(-n2c3nc(=O)[nH]c(=O)c-3cc3c(C)nn(-c4ccccc4)c32)c1,-1%,2%,-42%,10%
CCCCCc1ccc(OCCC[n+]2ccccc2)c(CCCCC)c1,1%,?,-33%,7.9µM*
CCOc1ccc(Oc2nc(NCC(C)C)nc(NC(C)(C)C)n2)nn1,/,-2%,-31%,2%
CN(Cc1ccccc1)c1ccc(-c2nc(-c3ccco3)no2)cc1[N+](=O)[O-],/,5%,-7%,18%
COc1ccc(-c2nc3ccccc3n2Cc2ccc(C(C)C)cc2)cc1,1%,2%,-21%,10µM*
O=C(OCCOc1ccc(Cl)cc1)c1cc(S(=O)(=O)N2CCCCC2)ccc1N1CCOCC1,17%,-4%,-32%,10µM*
CN(C)CCCN1C(=O)c2cccc3cccc(c23)C1=O,-9%,?,i,-16%
CCCc1ccc2oc(C(=O)NCCN3CCCC(C(N)=O)C3)c(C)c2c1 (stereo not given),-6%,32%,i,?
CCOC(=O)c1ccc(Oc2nc(NC(C)(C)C)nc(N(C)C)n2)cc1,3%,-19%,-24%[57.5 µM],7.9µM*
COc1ccccc1Nc1c2c(nc3ccccc13)CCC2,5%,?,i,?
Cc1c(N2C(=O)/C(=C/c3ccc(N(C)C)cc3)N(C)C2=S)c(=O)n(-c2ccccc2)n1C,9%,5.6µM*,i,?
COc1cc(NC(=O)CN2C(=O)NC3(CCOc4ccccc43)C2=O)cc(OC)c1 (stereo not given),7%,-5%,-2%,-24%
COC(=O)c1c(NC(=O)CSc2nnc(-c3ccco3)n2Cc2ccccc2)sc(C)c1C,-1%,0%,i,13µM*
CCO/C=C/C(O)(CNC(=O)c1ccc(C(C)(C)C)cc1)C(F)(F)F (stereo not given),-2%,-17%,-18%,8.9µM*
COc1cc(OC)cc(C(=O)Nc2ccc(S(=O)(=O)N3CCCCC3c3cccnc3)cc2)c1 (stereo not given),/,?,-36%,7.1µM*
CCOc1ccc(NC(=O)Cn2nc(Cc3cccnc3)c3ccccc3c2=O)cc1,/,-11%,-6%,1%
CCN(CC)S(=O)(=O)c1ccc2c(c1)c(=O)c(C(=O)N1CCN(c3ccc(OC)cc3)CC1)cn2C,1%,1%,-24%,-13%
CC(C)(C)OC(=O)N1CCC(c2c(C(=O)NCC3CCN(C4CCCC4)C3)cnn2-c2cccc(Cl)c2)CC1 (stereo not given),4%,?,-14%,13µM*
O=C(Nc1ccc(Oc2cccc(C(F)(F)F)c2)nc1)c1ccco1,7%,12%,-10%,?
SMILES,GLP-1R agonist,HEK293 tox,PTHR1 ag,GLP1R inv ag
Cc1cccn2c(=O)cc(CSc3nnc(NC(=O)COc4ccccc4)s3)nc12,/,-4%,-10%,-4%
Cc1ccc(C2=NN(C(=O)CCC(=O)O)C(c3cccc([N+](=O)[O-])c3)C2)cc1 (stereo not given),-3%,0%,?,18%
CN1/C(=C\C(=S)Nc2ccccc2)C(C)(C)c2ccccc21,12%,?,-24%,11µM*
CCN1CC(CN(C)Cc2nc(-c3ccc(OC)c4ccccc34)oc2C)CC1=O (stereo not given),15%,?,-2%,10µM*
Cc1ccc(OCC(=O)Nc2ccc3nc(SCC(=O)N(C)c4ccccc4)sc3c2)cc1,/,-18%,-13%,?
CCOc1ccc(NC(=O)N(Cc2cn(CC)c3ccccc23)C2CCCCCC2)cc1,/,-30%,-24%,11µM*
C/C(Cl)=C\Cn1c(O)c(N=NC(N)=S)c2ccccc21,?,1.6µM*,-7%,?
CCC(C(=O)Nc1ccc(C(C)=O)cc1)n1c(C)c2cnn(-c3ccccc3)c(=O)c2c1C (stereo not given),/,-5%,i,-5%
O=C1C=C(c2cc3ccccc3s2)CCC1,-8%,-30%,-77%,2.5µM*
O=C(Cc1ccccc1)Nc1ccccc1N1CCCC1,-2%,35%,-23%,?
COc1ccc(-n2c(Cc3ccccc3)nnc2SCc2ccc([N+](=O)[O-])cc2)cc1,35%,-25%,i,?
CCN(CC)CC(O)c1ccc2ccc3ccc(O)cc3c2c1 (stereo not given),-4%,?,-24%,11µM*
CN(C)CCCN(C(=O)c1cccs1)c1nc2ccc(F)cc2s1,/,?,i,-7%
C=C(C)COc1ccc(-c2ncnc(C(F)(F)F)c2-c2ccccc2)c(O)c1,13%,1%,-34%,2.8µM*
Cc1cccc(CS(=O)(=O)c2ncc(Cl)c(C(=O)NCc3ccc4c(c3)OCO4)n2)c1,-15%,-8%,-38%,8.9µM*
C/C(=N\NC(=S)Nc1ccccc1C)c1ccc(O)cc1,5%,?,-3%,10µM*
Cc1ccccc1OCCCCCCN1CCNCC1,7%,2%,-12%,2.2µM*
CCOC(=O)c1c(NC(=O)C2COc3ccccc3O2)sc2c1CC(C)(C)NC2(C)C (stereo not given),5%,-28%,i,3.2µM*
CC(C)Cc1ccc(C(C)C(N)=Nc2ccc(O)cc2)cc1 (stereo not given),13%,?,-6%,13µM*
O=C(Cn1cc(SCc2ccc(C(F)(F)F)cc2)c2ccccc21)N1CCCCCC1,/,0%,-27%,7.1µM*
CC(C)C[C@H]1CNC(=S)N1CC1CCN(CCC23CC4CC(CC(C4)C2)C3)CC1,0%,-2%,-41%,10µM*
CN(C)CCN1C(=O)c2cccc3cc([N+](=O)[O-])cc(c23)C1=O,-19%,?,i,1.8µM*
Cc1ccc(CN2CCC(Oc3cccc(C(=O)N(C)CCN(C)C)c3)CC2)cc1C,5%,?,i,4µM*
N/C(=N\OC(=O)/C=C/c1ccccc1)c1ccc(Cl)cc1,11%,11µM*,-5%,5%
